PfHsp90 yeast 2 – growth inhibition of PfHsp90-expressing yeast, primary screen, antimalarial PfHsp90 inhibitor project, S. cerevisiae, BacTiter-Glo luminescence, single point, set 2 | BacTiter-Glo ATP, 48 h; yeast lacking PDR1 and PDR3 efflux regulators | actives 0.32% (n = 310,000) | inhibition, % at 9.4 µM;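 active = every replicate shows inhibition above about 80%, whatever the replicate mean, limit read from the data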
NSD2 HMT inh – NSD2 histone methyltransferase inhibitors, primary screen, biochemical, AlphaScreen, single concentration, set 2; Histone-lysine N-methyltransferase NSD2 (Homo sapiens), O96028; NSD2 peptide methylation, 120 min; inhibition, % at 12.5 µM; actives 0.54% (n = 310,000); AID 743445, 2014; in the data active = inhibition above about 50%
Target sequence (O96028 whole entry, looked up): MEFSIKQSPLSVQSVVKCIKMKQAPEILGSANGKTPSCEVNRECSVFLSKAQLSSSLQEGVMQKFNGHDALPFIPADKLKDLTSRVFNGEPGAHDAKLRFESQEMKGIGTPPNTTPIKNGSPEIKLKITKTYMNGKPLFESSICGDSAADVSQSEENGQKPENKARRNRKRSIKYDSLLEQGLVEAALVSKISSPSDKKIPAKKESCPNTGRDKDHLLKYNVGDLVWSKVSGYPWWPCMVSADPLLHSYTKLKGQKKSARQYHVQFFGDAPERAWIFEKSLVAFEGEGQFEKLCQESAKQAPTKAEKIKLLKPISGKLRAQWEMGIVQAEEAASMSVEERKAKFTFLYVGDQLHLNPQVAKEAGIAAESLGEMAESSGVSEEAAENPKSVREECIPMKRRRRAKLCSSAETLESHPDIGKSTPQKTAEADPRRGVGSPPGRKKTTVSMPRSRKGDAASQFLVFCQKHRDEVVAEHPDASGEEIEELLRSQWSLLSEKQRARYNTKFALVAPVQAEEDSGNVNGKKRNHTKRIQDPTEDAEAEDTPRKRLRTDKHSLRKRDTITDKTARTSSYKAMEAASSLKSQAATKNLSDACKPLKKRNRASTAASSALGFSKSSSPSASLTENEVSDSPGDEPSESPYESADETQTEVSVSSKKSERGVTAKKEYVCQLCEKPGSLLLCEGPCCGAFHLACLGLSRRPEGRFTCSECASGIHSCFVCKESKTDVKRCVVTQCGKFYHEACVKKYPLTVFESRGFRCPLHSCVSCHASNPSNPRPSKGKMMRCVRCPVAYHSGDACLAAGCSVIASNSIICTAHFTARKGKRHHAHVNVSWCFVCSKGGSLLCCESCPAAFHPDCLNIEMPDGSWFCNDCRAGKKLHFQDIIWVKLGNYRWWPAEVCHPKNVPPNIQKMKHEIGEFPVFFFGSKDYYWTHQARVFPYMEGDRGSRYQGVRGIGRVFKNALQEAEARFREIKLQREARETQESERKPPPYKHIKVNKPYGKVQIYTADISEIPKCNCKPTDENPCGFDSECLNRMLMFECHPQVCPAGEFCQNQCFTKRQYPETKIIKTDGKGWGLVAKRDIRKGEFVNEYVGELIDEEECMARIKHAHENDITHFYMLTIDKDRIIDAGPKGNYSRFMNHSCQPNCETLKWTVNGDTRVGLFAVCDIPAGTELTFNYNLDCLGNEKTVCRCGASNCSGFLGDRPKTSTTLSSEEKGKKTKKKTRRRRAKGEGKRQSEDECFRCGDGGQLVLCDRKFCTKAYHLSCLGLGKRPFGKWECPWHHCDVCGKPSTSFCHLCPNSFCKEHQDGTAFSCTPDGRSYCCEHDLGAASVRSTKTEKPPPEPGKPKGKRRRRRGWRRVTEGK
ARNT-TACC3 inh – disruptors of ARNT/TACC3 protein interaction, primary screen, biochemical, AlphaScreen, single concentration; AlphaScreen His-ARNT PAS-B/GST-TACC3 binding, luminescence; TACC3 fragment carries E629A point mutation; inhibition, % at 9.99 µM; Transforming acidic coiled-coil-containing protein 3 (Homo sapiens), Q9Y6A5; actives 0.66% (n = 390,000);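 active = mean inhibition of replicates at least 50% and at least half of replicates each reaching 50%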
CASP6 VEID inh – human caspase-6 inhibitors, primary screen, biochemical, VEID-R110 fluorescence, single point, set 2 | P55212 | purified caspase-6, Z-VEID-R110 cleavage fluorescence | inhibition, % at 12.5 µM | actives 0.53% (n = 350,000);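 active = mean inhibition across replicates at least about 35%, with every replicate also reaching that limit, limit read from the data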
SIRT5 block – SIRT5 desuccinylase inhibitors, primary screen, biochemical, fluorescence imaging, single point, set 5. NAD-dependent protein deacylase sirtuin-5, mitochondrial (Homo sapiens), Q9NXA8. Purified SirT5, succinyl-peptide AMC, trypsin-coupled fluorescence. inhibition, % at 15 µM. actives 1.1% (n = 330,000); in the data active = inhibition above about 15%
Each line names hits and unclear results; the compound was inactive in the other large screens; ! = a repeat was not active. Sampled rows, rich in hits. Any-hit rate of the full collection: about 2.1%.

COc1ccc(S(=O)(=O)N(C)C[C@H]2Oc3cc(C#CC4CC4)ccc3S(=O)(=O)N([C@@H](C)CO)C[C@@H]2C)cc1	SIRT5 block 22 (no result: PfHsp90 yeast 2, NSD2 HMT inh)
Cc1ccc(C2=NOC(=O)/C2=C\c2ccc(C)o2)cc1	CASP6 VEID inh 41
CC1(C)CC(=O)C(N=Nc2ccc(Cl)cc2)=C(O)C1	none (no result: ARNT-TACC3 inh, CASP6 VEID inh, SIRT5 block)
O=C(COC(=O)c1cc(-c2cccs2)nc2ccccc12)NC1CCS(=O)(=O)C1 (centres undefined)	ARNT-TACC3 inh 49
COc1ccc(NC(=O)N[C@@H]2CC[C@H](CC(=O)NC3CCC3)O[C@@H]2CO)cc1	none (no result: PfHsp90 yeast 2, NSD2 HMT inh)
C[C@@H]1CN([C@@H](C)CO)C(=O)c2cc(Br)cnc2O[C@H]1CN(C)Cc1cccnc1	SIRT5 block 36! (no result: PfHsp90 yeast 2, NSD2 HMT inh)
C/C(=N\NC(=O)CC#N)c1cc2ccccc2oc1=O	ARNT-TACC3 inh 21 (no result: CASP6 VEID inh, SIRT5 block)
O=C(C[C@H]1C[C@@H]2c3cc(NC(=O)c4cccnc4)ccc3O[C@@H]2[C@@H](CO)O1)NCCc1ccccc1	none (no result: PfHsp90 yeast 2, NSD2 HMT inh)
O=C(N/N=C/c1c[nH]c2ccccc12)c1ccncc1	none
CN1CCN(C(=O)C[C@@H]2CC[C@H]3[C@@H](COC[C@H](O)CN3CC3CCCCC3)O2)CC1	none (no result: PfHsp90 yeast 2, NSD2 HMT inh)
CO[C@H]1CN(C)C(=O)c2cc(NC(C)=O)ccc2OC[C@H](C)N(S(=O)(=O)c2cn(C)cn2)C[C@@H]1C	none (no result: PfHsp90 yeast 2, NSD2 HMT inh)
CN(CC(=O)Nc1ccc(OC(F)(F)F)cc1)C(=O)c1ccccc1SCC(=O)N1CCCC1	CASP6 VEID inh 80.6
C[n+]1cccc2ccc3c(c21)OC(N)=C(C#N)C3c1ccccc1 (centres undefined)	CASP6 VEID inh 37.5
NC(=O)c1ncc(C(F)(F)F)cc1Cl	none
Oc1ccc(/C=N/Nc2cc(N3CCCC3)nc(N3CCCC3)n2)cc1O	NSD2 HMT inh 110
CN1C[C@@H]2[C@H](c3ccccc31)[C@H](CO)N2C(=O)CN1CCOCC1	none (no result: PfHsp90 yeast 2, NSD2 HMT inh)
C[C@@H]1CN([C@@H](C)CO)C(=O)c2cc(NC(=O)NC3CCCCC3)ccc2O[C@@H](C)CCCCO[C@@H]1CN(C)Cc1ccc(C(F)(F)F)cc1	none (no result: PfHsp90 yeast 2, NSD2 HMT inh)
Cc1ccc(CNC(=O)CNC(=O)[C@@H]2Cc3ccccc3CN2)cc1	SIRT5 block 37
CCOC(=O)C1=C(O)/C(=C/c2ccc(OCC(=O)O)c(OCC)c2)SC1=Nc1ccc(OC)cc1	CASP6 VEID inh 35.5
O=C(Nc1cccc(N2C(=O)C3CCCCC3C2=O)c1)c1ccccc1 (centres undefined)	none
CCC(=O)N(C)C[C@H]1Oc2cc(-c3ccc(OC)cc3)ccc2S(=O)(=O)N([C@@H](C)CO)C[C@H]1C	none (no result: PfHsp90 yeast 2, NSD2 HMT inh)
C[C@@H]1CN([C@@H](C)CO)C(=O)c2cc(C#CC(C)(C)O)cnc2O[C@@H]1CN(C)Cc1cncnc1	none (no result: PfHsp90 yeast 2, NSD2 HMT inh)
CCOC(=O)C1CCN(C2=C(NS(=O)(=O)c3ccc(Br)cc3)C(=O)c3ccccc3C2=O)CC1	SIRT5 block 22.6 (no result: NSD2 HMT inh)
O=C(NC1CCC1)[C@@H]1[C@@H](CO)[C@@H]2Cn3c(ccc(-c4ccncc4)c3=O)[C@@H]2N1CCc1ccccc1	none (no result: PfHsp90 yeast 2, NSD2 HMT inh, ARNT-TACC3 inh)
O=C(O)c1cccc(N/N=C/c2cc(Br)cc(Br)c2O)c1	PfHsp90 yeast 2 110.2 (no result: CASP6 VEID inh, SIRT5 block)
Cc1ccc(C)c(NC(=O)c2ncn[nH]2)c1	none (no result: CASP6 VEID inh, SIRT5 block)
COc1ccc(-c2nnc(SCCC(=O)O)n2-c2ccccc2)cc1OC	SIRT5 block 15
CCOc1cc(S(=O)(=O)NC2CCCCCC2)ccc1F	PfHsp90 yeast 2 108 (no result: CASP6 VEID inh, SIRT5 block)
Cc1ccc(S(=O)(=O)N(C)C[C@H]2OCc3cn(nn3)CCCC(=O)N([C@@H](C)CO)C[C@@H]2C)cc1	SIRT5 block 20! (no result: PfHsp90 yeast 2, NSD2 HMT inh)
O=C(O)c1ccc(NS(=O)(=O)/C=C/c2ccccc2)cc1O	CASP6 VEID inh 43.5
CC1=C(C)CC(C(=O)NC2CCCC2)C(C(=O)O)C1 (centres undefined)	none (no result: PfHsp90 yeast 2)
C[C@H](CO)N1C[C@H](C)[C@@H](CN(C)Cc2ccccc2)Oc2ncc(C3=CCCC3)cc2C1=O	none (no result: PfHsp90 yeast 2, NSD2 HMT inh)
CO[C@H]1CC[C@H]2CCOc3c(C#N)cccc3C(=O)N(C)[C@H](C)C(=O)N(C)C[C@@H]1O2	none (no result: PfHsp90 yeast 2, NSD2 HMT inh)
C[C@@H]1CCCCO[C@@H](CN(C)Cc2ccc(C(=O)O)cc2)[C@@H](C)CN([C@@H](C)CO)C(=O)c2cc(NC(=O)Nc3ccc4c(c3)OCO4)ccc2O1	none (no result: PfHsp90 yeast 2, NSD2 HMT inh)
CCOC(=O)N(C)C[C@H]1OCc2cn(nn2)CCCC(=O)N([C@H](C)CO)C[C@H]1C	SIRT5 block 16.5 (no result: PfHsp90 yeast 2, NSD2 HMT inh)
COCCNC(=O)C(c1ccc(F)cc1)N(Cc1ccco1)C(=O)CCC(=O)Nc1ccccn1 (centres undefined)	none
CO[C@H](CN(C)S(=O)(=O)c1ccc(C)cc1)[C@@H](C)CN(Cc1ccccc1Cl)[C@H](C)CO	none (no result: PfHsp90 yeast 2, NSD2 HMT inh, SIRT5 block)
Cc1ccn2c(NC3CCCCC3)c(-c3cccc(-c4cccc(Cl)c4)c3)nc2c1	SIRT5 block 16 (no result: NSD2 HMT inh, ARNT-TACC3 inh)
CCC1=NN(C(=O)c2ccc(Cl)cc2)C(O)(c2ccccc2)C1 (centres undefined)	none
CC(=NNC(=S)N1CCCCC1)c1ccccn1	none (no result: PfHsp90 yeast 2, ARNT-TACC3 inh)
Cc1cccc(COC(=O)CCCNC(=O)c2ccc(Cl)cc2)c1	PfHsp90 yeast 2 93
Cc1cc(Cl)ccc1NC(=S)NCc1ccccc1	none (no result: CASP6 VEID inh, SIRT5 block)
Cc1noc(C)c1NC(=O)N(C)C[C@H]1OCCCC[C@@H](C)Oc2ccc(NS(=O)(=O)c3c(C)noc3C)cc2C(=O)N([C@H](C)CO)C[C@@H]1C	SIRT5 block 28 (no result: PfHsp90 yeast 2, NSD2 HMT inh)
C[C@H](O)C#Cc1cnc2c(c1)C(=O)N([C@H](C)CO)C[C@H](C)[C@H](CN(C)Cc1ccc(-c3ccccc3)cc1)O2	none (no result: PfHsp90 yeast 2, NSD2 HMT inh)
CN(C)/C=C(\C#N)C(=O)N/N=C/c1ccc(F)cc1	none
CC(C)(C)C(=O)CNCC(=O)C(C)(C)C	SIRT5 block 25
O=C(C[C@@H]1C=C[C@@H](NC(=O)c2ccncc2)[C@@H](CO)O1)Nc1ccc(-c2ccccc2)cc1	none (no result: PfHsp90 yeast 2, NSD2 HMT inh, ARNT-TACC3 inh)
Cc1ccc(-c2cnc3c(c2)C(=O)N([C@@H](C)CO)C[C@H](C)[C@@H](CN(C)C(=O)c2cccnc2)O3)cc1	SIRT5 block 26 (no result: PfHsp90 yeast 2, NSD2 HMT inh)
C[C@H]1CN([C@@H](C)CO)C(=O)CCCn2cc(nn2)CO[C@H]1CN(C)Cc1ccccc1	SIRT5 block 25.3 (no result: PfHsp90 yeast 2, NSD2 HMT inh)
C=CCNC(=O)[C@@H]1[C@H]2C(=O)O[C@H](c3ccccc3)[C@H](c3ccccc3)N2[C@H](c2ccccc2OCCO)[C@@]12C(=O)N(C(=O)OCCOC)c1ccc(C#CC3(O)CCCCCC3)cc12	none (no result: PfHsp90 yeast 2, NSD2 HMT inh)
C[C@H]1CN([C@@H](C)CO)C(=O)c2cc(/C=C/c3ccccc3)cnc2O[C@@H]1CN(C)S(=O)(=O)c1ccccc1	none (no result: PfHsp90 yeast 2, NSD2 HMT inh)
C[C@@H]1CN([C@@H](C)CO)C(=O)c2cc(-c3cccc(F)c3)cnc2O[C@H]1CN(C)C(=O)Nc1cc(F)ccc1F	SIRT5 block 23 (no result: PfHsp90 yeast 2, NSD2 HMT inh)
O=C(NC1CCCC1)c1ncn[nH]1	ARNT-TACC3 inh 22.4 (no result: CASP6 VEID inh, SIRT5 block)

Compound activity: PubChem, Broad Institute
